# This excerpt belongs to a sample that is enriched for the strongest signals.
# How the values were obtained:
# Test in all cases: glycan array binding signal (z-score within array); higher = stronger binding
# Conditions in all cases: glycan notation: IUPAC condensed, linker removed
# [1] = target: Fuc(a1-2)Gal(b1-3)[Fuc(a1-4)]GlcNAc(b1-2)Man(a1-3)[Fuc(a1-2)Gal(b1-3)[Fuc(a1-4)]GlcNAc(b1-2)Man(a1-6)]Man(b1-4)GlcNAc(b1-4)[Fuc(a1-6)]GlcNAc(b1-4)[Fuc(a1-6)]GlcNAc
# Outline: (§1)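 Columns mapping to the same glycan were averaged after glycan names were converted to IUPAC-condensed notation. The data come from 3228 arrays in the Consortium for Functional Glycomics database, limited to those with an available protein sequence. Binding is reported as a within-array Z-score averaged across arrays of one protein sequence and across linkers.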
# [2] = target: Fuc(a1-2)Gal(b1-3)[Fuc(a1-4)]GlcNAc(b1-3)[Gal(b1-4)GlcNAc(b1-6)]Gal(b1-4)Glc
# Outline: as §1
# [3] = target: Fuc(a1-2)Gal(b1-4)Fuc(a1-3)]GlcNAc(b1-2)Man(a1-3)[Fuc(a1-2)Gal(b1-4)[Fuc(a1-3)]GlcNAc(b1-2)Man(a1-6)]Man(b1-4)GlcNAc(b1-4)GlcNAc
# Outline: as §1
# [4] = target: Fuc(a1-2)Gal(b1-4)[Fuc(a1-3)]GlcNAc(b1-3)Gal(b1-4)[Fuc(a1-3)]GlcNAc
# Outline: as §1
# [5] = target: Fuc(a1-2)[Gal(a1-3)]Gal(b1-3)GlcNAc(b1-2)Man(a1-3)[Fuc(a1-2)[Gal(a1-3)]Gal(b1-3)GlcNAc(b1-2)Man(a1-6)]Man(b1-4)GlcNAc(b1-4)[Fuc(a1-6)]GlcNAc
# Outline: as §1
# [6] = target: Fuc(a1-2)[Gal(a1-3)]Gal(b1-4)GlcNAc(b1-3)[Fuc(a1-2)[Gal(a1-3)]Gal(b1-4)GlcNAc(b1-6)]GalNAc
# Outline: as §1
# [7] = target: Fuc(a1-2)[GalNAc(a1-3)]Gal(b1-3)GalNAc(b1-3)Gal(a1-4)Gal(b1-4)Glc
# Outline: as §1
# [8] = target: Fuc(a1-2)[GalNAc(b1-3)]Gal
# Outline: as §1
# [9] = target: Fuc(a1-3)[Gal(b1-4)]GlcNAc(b1-3)Gal(b1-4)[Fuc(a1-3)]GlcNAc
# Outline: as §1
# Fuc(b1-3)GlcNAc = target: Fuc(b1-3)GlcNAc
# Outline: as §1
# [10] = target: Gal(a1-3)Gal(b1-3)[Fuc(a1-4)]GlcNAc(b1-2)Man(a1-3)[Gal(a1-3)Gal(b1-3)[Fuc(a1-4)]GlcNAc(b1-2)Man(a1-6)]Man(b1-4)GlcNAc(b1-4)GlcNAc
# Outline: as §1
# [11] = target: Gal(a1-3)[Gal(a1-4)]Gal(b1-4)GlcNAc
# Outline: as §1
# [12] = target: Gal(b1-3)GlcNAc(b1-3)Gal(b1-4)GlcNAc(b1-2)Man(a1-3)[Gal(b1-3)GlcNAc(b1-3)Gal(b1-4)GlcNAc(b1-2)Man(a1-6)]Man(b1-4)GlcNAc(b1-4)GlcNAc
# Outline: as §1
# [13] = target: Gal(b1-3)[Fuc(a1-4)]GlcNAc(b1-2)Man(a1-3)[Gal(b1-3)[Fuc(a1-4)]GlcNAc(b1-2)Man(a1-6)]Man(b1-4)GlcNAc(b1-4)[Fuc(a1-6)]GlcNAc
# Outline: as §1
# [14] = target: Gal(b1-3)[GlcNAc(b1-6)]GalNAc
# Outline: as §1
# [15] = target: Gal(b1-4)GalNAc(a1-3)[Fuc(a1-2)]Gal(b1-4)GlcNAc
# Outline: as §1
# [16] = target: Gal(b1-4)GlcNAc(b1-2)Man(a1-3)[Gal(b1-4)GlcNAc(b1-2)Man(a1-6)]Man(b1-4)GlcNAc(b1-4)[Fuc(a1-6)]GlcNAc
# Outline: as §1
# [17] = target: Gal(b1-4)GlcNAc(b1-2)[Gal(b1-4)GlcNAc(b1-6)]Man(a1-6)[Gal(b1-4)GlcNAc(b1-2)Man(a1-3)]Man(b1-4)GlcNAc(b1-4)[Fuc(a1-6)]GlcNAc
# Outline: as §1
# [18] = target: Gal(b1-4)GlcNAc(b1-3)Gal(b1-4)GlcNAc
# Outline: as §1
# [19] = target: Gal(b1-4)GlcNAc(b1-3)Gal(b1-4)GlcNAc(b1-2)Man(a1-3)[Gal(b1-4)GlcNAc(b1-3)Gal(b1-4)GlcNAc(b1-2)Man(a1-6)]Man(b1-4)GlcNAc(b1-4)GlcNAc
# Outline: as §1
# [20] = target: Gal(b1-4)GlcNAc(b1-3)Gal(b1-4)GlcNAc(b1-3)Gal(b1-4)GlcNAc(b1-3)Gal(b1-4)GlcNAc(b1-3)Gal(b1-4)GlcNAc(b1-3)Gal(b1-4)GlcNAc(b1-2)Man(a1-3)[Gal(b1-4)GlcNAc(b1-3)Gal(b1-4)GlcNAc(b1-3)Gal(b1-4)GlcNAc(b1-3)Gal(b1-4)GlcNAc(b1-3)Gal(b1-4)GlcNAc(b1-3)Gal(b1-4)GlcNAc(b1-2)Man(a1-6)]Man(b1-4)GlcNAc(b1-4)GlcNAc
# Outline: as §1
# [21] = target: Gal(b1-4)GlcNAc(b1-3)Gal(b1-4)GlcNAc(b1-3)[Gal(b1-4)GlcNAc(b1-3)Gal(b1-4)GlcNAc(b1-6)]GalNAc
# Outline: as §1
# [22] = target: Gal(b1-4)GlcNAc(b1-3)GalNAc
# Outline: as §1
# Gal3S6S(b1-4)GlcNAc6S = target: Gal3S6S(b1-4)GlcNAc6S
# Outline: as §1
# GalNAc(a1-3)GalNAc = target: GalNAc(a1-3)GalNAc
# Outline: as §1
# GalNAc3S(b1-4)GlcNAc3S = target: GalNAc3S(b1-4)GlcNAc3S
# Outline: as §1
# GalNAc4S6S(b1-4)GlcNAc = target: GalNAc4S6S(b1-4)GlcNAc
# Outline: as §1
# Glc(a1-6)Glc(a1-6)Glc = target: Glc(a1-6)Glc(a1-6)Glc
# Outline: as §1
# GlcA(b1-6)Gal = target: GlcA(b1-6)Gal
# Outline: as §1
# [23] = target: GlcA3S(b1-3)Gal(b1-4)GlcNAc(b1-3)Gal(b1-4)Glc
# Outline: as §1
# [24] = target: GlcNAc(a1-4)Gal(b1-4)GlcNAc(b1-3)Gal(b1-4)GlcNAc
# Outline: as §1
# [25] = target: GlcNAc(b1-3)Gal(b1-4)GlcNAc
# Outline: as §1
# [26] = target: GlcNAc(b1-3)Gal(b1-4)GlcNAc(b1-2)Man(a1-3)[GlcNAc(b1-3)Gal(b1-4)GlcNAc(b1-2)Man(a1-6)]Man(b1-4)GlcNAc(b1-4)[Fuc(a1-6)]GlcNAc
# Outline: as §1
# [27] = target: GlcNAc(b1-3)Gal(b1-4)GlcNAc(b1-3)Gal(b1-4)GlcNAc(b1-2)Man(a1-3)[GlcNAc(b1-3)Gal(b1-4)GlcNAc(b1-3)Gal(b1-4)GlcNAc(b1-2)Man(a1-6)]Man(b1-4)GlcNAc(b1-4)GlcNAc
# Outline: as §1
# [28] = target: GlcNAc(b1-3)Gal(b1-4)GlcNAc(b1-3)Gal(b1-4)GlcNAc(b1-3)Gal(b1-4)GlcNAc(b1-2)Man(a1-3)[GlcNAc(b1-3)Gal(b1-4)GlcNAc(b1-3)Gal(b1-4)GlcNAc(b1-3)Gal(b1-4)GlcNAc(b1-2)Man(a1-6)]Man(b1-4)GlcNAc(b1-4)[Fuc(a1-6)]GlcNAc
# Outline: as §1
# Kdn(a2-3)Gal(b1-4)GlcNAc = target: Kdn(a2-3)Gal(b1-4)GlcNAc
# Outline: as §1
# Neu5Ac(a2-3)Gal = target: Neu5Ac(a2-3)Gal
# Outline: as §1
# [29] = target: Neu5Ac(a2-3)Gal(b1-3)GalNAc(b1-3)Gal(a1-4)Gal(b1-4)Glc
# Outline: as §1
# [30] = target: Neu5Ac(a2-3)Gal(b1-3)GlcNAc(b1-3)Gal(b1-4)GlcNAc
# Outline: as §1
# [31] = target: Neu5Ac(a2-3)Gal(b1-3)GlcNAc(b1-6)GalNAc
# Outline: as §1
# [32] = target: Neu5Ac(a2-3)Gal(b1-4)GlcNAc(b1-3)Gal(b1-4)GlcNAc(b1-3)GalNAc
# Outline: as §1
# [33] = target: Neu5Ac(a2-3)Gal(b1-4)[Fuc(a1-3)]GlcNAc
# Outline: as §1
# [34] = target: Neu5Ac(a2-3)Gal(b1-4)[Fuc(a1-3)]GlcNAc(b1-3)Gal(b1-4)[Fuc(a1-3)]GlcNAc(b1-3)Gal(b1-4)[Fuc(a1-3)]GlcNAc
# Outline: as §1
# [35] = target: Neu5Ac(a2-3)Gal(b1-4)[Fuc(a1-3)]GlcNAc(b1-3)GalNAc
# Outline: as §1
# [36] = target: Neu5Ac(a2-3)[Neu5Ac(a2-6)]GalNAc
# Outline: as §1
# [37] = target: Neu5Ac(a2-6)Gal(b1-4)GlcNAc(b1-2)Man
# Outline: as §1
# [38] = target: Neu5Ac(a2-6)Gal(b1-4)GlcNAc(b1-2)Man(a1-3)[Gal(b1-4)GlcNAc(b1-2)Man(a1-6)]Man(b1-4)GlcNAc(b1-4)GlcNAc
# Outline: as §1
# [39] = target: Neu5Ac(a2-8)Neu5Ac(a2-3)Gal(b1-3)GalNAc(b1-4)[Neu5Ac(a2-3)]Gal(b1-4)Glc
# Outline: as §1
# [40] = target: Neu5Ac(a2-8)Neu5Ac(a2-3)[Gal(b1-3)GalNAc(b1-4)]Gal(b1-4)Glc
# Outline: as §1
# [41] = target: Neu5Ac(a2-8)Neu5Ac(a2-8)Neu5Ac(a2-8)Neu5Ac(a2-3)[GalNAc(b1-4)]Gal(b1-4)Glc
# Outline: as §1
binder,measurement,setting,value
"XTP3-B-MRH1 (Homo sapiens), Q96DZ1 (protein) LLEPLFKQSSCSYRIESYWTYEVCHGKHIRQYHEEKETGQKINIHEYYLGNMLAKNLLFEKEREAEEKEKSNEIPTKNIEGQMTPYYPVGMGNGTPCSLKQNRPRSSTVMYICHPESKHEILSVAEVTTCEYEVVILTPLLCSHPKYRFRA",glycan array binding signal (z-score),[1],0.479
same,glycan array binding signal (z-score),[2],0.735
same,glycan array binding signal (z-score),[3],3.43
same,glycan array binding signal (z-score),[4],0.249
same,glycan array binding signal (z-score),[5],-0.029
same,glycan array binding signal (z-score),[6],0.358
same,glycan array binding signal (z-score),[7],-0.49
same,glycan array binding signal (z-score),[8],-1.01
same,glycan array binding signal (z-score),[9],4.25
same,glycan array binding signal (z-score),Fuc(b1-3)GlcNAc,0.382
same,glycan array binding signal (z-score),[10],-0.237
same,glycan array binding signal (z-score),[11],-0.853
same,glycan array binding signal (z-score),[12],0.941
same,glycan array binding signal (z-score),[13],-0.731
same,glycan array binding signal (z-score),[14],-0.389
same,glycan array binding signal (z-score),[15],-0.41
same,glycan array binding signal (z-score),[16],-0.184
same,glycan array binding signal (z-score),[17],1.61
same,glycan array binding signal (z-score),[18],2.97
same,glycan array binding signal (z-score),[19],3.79
same,glycan array binding signal (z-score),[20],0.082
same,glycan array binding signal (z-score),[21],1.07
same,glycan array binding signal (z-score),[22],-0.205
same,glycan array binding signal (z-score),Gal3S6S(b1-4)GlcNAc6S,-0.392
same,glycan array binding signal (z-score),GalNAc(a1-3)GalNAc,3.12
same,glycan array binding signal (z-score),GalNAc3S(b1-4)GlcNAc3S,3.07
same,glycan array binding signal (z-score),GalNAc4S6S(b1-4)GlcNAc,-0.682
same,glycan array binding signal (z-score),Glc(a1-6)Glc(a1-6)Glc,-0.837
same,glycan array binding signal (z-score),GlcA(b1-6)Gal,0.841
same,glycan array binding signal (z-score),[23],-0.47
same,glycan array binding signal (z-score),[24],-0.549
same,glycan array binding signal (z-score),[25],-0.824
same,glycan array binding signal (z-score),[26],-0.235
same,glycan array binding signal (z-score),[27],2.48
same,glycan array binding signal (z-score),[28],4.18
same,glycan array binding signal (z-score),Kdn(a2-3)Gal(b1-4)GlcNAc,-0.086
same,glycan array binding signal (z-score),Neu5Ac(a2-3)Gal,-0.797
same,glycan array binding signal (z-score),[29],-0.636
same,glycan array binding signal (z-score),[30],0.189
same,glycan array binding signal (z-score),[31],-0.811
same,glycan array binding signal (z-score),[32],3.41
same,glycan array binding signal (z-score),[33],-0.083
same,glycan array binding signal (z-score),[34],-0.381
same,glycan array binding signal (z-score),[35],2.68
same,glycan array binding signal (z-score),[36],0.205
same,glycan array binding signal (z-score),[37],1.44
same,glycan array binding signal (z-score),[38],-0.887
same,glycan array binding signal (z-score),[39],-1.01
same,glycan array binding signal (z-score),[40],2.49
same,glycan array binding signal (z-score),[41],1.37
